# ChEMBL document CHEMBL1961873, “Compounds: GSK PKIS; Assays: Nanosyn kinase panel” (2012)
# Key:
# [1] = biological target: T1, Tyrosine-protein kinase receptor TYRO3 (Homo sapiens) (UniProt Q06418); conditions: at 1 µM
# T1 sequence (whole entry): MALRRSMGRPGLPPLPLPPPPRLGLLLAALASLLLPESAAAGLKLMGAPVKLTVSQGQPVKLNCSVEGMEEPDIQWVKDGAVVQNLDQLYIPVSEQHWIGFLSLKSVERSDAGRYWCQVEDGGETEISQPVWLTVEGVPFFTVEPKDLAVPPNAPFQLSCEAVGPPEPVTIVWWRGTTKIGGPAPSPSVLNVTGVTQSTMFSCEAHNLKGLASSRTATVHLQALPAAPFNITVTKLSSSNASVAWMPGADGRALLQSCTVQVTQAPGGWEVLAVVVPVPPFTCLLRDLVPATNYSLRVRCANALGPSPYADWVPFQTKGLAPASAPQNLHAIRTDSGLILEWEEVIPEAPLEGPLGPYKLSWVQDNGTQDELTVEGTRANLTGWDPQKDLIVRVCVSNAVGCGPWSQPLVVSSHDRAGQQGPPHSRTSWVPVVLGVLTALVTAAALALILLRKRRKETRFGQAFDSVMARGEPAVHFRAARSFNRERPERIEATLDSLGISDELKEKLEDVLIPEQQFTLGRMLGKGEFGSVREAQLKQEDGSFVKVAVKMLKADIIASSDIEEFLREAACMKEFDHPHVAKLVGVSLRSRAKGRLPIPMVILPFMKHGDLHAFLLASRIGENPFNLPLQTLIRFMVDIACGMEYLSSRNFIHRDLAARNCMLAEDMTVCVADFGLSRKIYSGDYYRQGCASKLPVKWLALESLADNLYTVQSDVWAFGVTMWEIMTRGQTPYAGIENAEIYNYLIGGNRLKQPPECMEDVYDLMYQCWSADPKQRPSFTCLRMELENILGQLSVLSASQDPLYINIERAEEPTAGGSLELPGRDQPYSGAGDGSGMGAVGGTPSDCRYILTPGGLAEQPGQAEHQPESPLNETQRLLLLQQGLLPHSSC
# [2] = biological target: Tyrosine-protein kinase Yes (Homo sapiens) (UniProt P07947); conditions: at 0.1 µM
# Sequence of Tyrosine-protein kinase Yes (Homo sapiens) (P07947 2-543 limits assumed): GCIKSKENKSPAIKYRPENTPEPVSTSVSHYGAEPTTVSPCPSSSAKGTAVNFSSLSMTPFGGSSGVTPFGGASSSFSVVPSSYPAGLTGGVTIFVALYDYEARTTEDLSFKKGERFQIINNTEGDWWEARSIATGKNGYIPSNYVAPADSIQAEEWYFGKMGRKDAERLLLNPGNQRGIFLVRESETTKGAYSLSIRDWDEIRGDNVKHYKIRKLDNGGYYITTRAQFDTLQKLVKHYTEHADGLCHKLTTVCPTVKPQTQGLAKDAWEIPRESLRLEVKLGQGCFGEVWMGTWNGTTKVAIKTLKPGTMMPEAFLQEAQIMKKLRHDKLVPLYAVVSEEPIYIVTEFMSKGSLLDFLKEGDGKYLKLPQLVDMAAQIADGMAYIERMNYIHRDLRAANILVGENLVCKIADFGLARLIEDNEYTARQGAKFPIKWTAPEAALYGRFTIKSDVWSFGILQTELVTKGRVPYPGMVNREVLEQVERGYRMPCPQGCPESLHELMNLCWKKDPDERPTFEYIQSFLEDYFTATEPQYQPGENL
# [3] = biological target: Tyrosine-protein kinase Yes (Homo sapiens) (UniProt P07947); conditions: at 1 µM
# [4] = biological target: T2, Tyrosine-protein kinase ZAP-70 (Homo sapiens) (UniProt P43403); conditions: at 0.1 µM
# T2 sequence (whole entry): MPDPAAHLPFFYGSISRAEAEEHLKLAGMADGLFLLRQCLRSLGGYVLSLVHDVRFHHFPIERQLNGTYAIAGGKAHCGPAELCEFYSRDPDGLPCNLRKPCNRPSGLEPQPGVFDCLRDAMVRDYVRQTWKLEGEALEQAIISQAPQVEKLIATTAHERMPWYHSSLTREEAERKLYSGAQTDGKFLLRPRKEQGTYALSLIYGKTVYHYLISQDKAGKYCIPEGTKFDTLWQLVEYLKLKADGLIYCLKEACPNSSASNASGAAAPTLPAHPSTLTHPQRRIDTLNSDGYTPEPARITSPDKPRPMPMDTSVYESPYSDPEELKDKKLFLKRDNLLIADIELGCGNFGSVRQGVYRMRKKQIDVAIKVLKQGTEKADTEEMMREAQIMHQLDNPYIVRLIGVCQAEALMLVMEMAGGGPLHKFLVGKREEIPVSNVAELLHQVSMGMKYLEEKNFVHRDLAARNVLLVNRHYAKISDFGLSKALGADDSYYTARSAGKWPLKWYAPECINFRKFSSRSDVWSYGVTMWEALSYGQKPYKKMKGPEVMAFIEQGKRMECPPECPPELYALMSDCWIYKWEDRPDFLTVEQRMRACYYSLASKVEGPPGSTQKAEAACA
# [5] = biological target: T2, Tyrosine-protein kinase ZAP-70 (Homo sapiens); conditions: at 1 µM
# [6] = biological target: Serine/threonine-protein kinase B-raf (Homo sapiens) (UniProt P15056); conditions: at 0.1 µM
# Sequence of Serine/threonine-protein kinase B-raf (Homo sapiens) (P15056 whole entry): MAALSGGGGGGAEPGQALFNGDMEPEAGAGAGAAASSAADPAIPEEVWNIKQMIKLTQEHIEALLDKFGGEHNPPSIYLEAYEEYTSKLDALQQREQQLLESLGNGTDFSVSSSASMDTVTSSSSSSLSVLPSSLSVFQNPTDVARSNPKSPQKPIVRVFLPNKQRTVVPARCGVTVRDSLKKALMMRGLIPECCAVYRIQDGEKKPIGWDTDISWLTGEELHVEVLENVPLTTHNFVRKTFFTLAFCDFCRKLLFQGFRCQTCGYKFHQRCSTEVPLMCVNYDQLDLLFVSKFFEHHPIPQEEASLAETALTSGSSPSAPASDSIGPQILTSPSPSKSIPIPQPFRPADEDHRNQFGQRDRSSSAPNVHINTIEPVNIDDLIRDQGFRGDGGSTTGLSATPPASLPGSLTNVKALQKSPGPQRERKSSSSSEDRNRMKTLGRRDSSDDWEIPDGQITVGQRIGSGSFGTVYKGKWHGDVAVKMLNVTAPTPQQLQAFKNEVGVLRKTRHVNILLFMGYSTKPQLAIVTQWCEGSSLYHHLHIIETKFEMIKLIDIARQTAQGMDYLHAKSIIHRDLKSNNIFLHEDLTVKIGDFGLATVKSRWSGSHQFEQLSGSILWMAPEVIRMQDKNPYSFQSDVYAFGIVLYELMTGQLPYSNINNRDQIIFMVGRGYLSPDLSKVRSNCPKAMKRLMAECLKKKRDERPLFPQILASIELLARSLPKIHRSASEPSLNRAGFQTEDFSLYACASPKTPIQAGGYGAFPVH
# [7] = biological target: Serine/threonine-protein kinase B-raf (Homo sapiens) (UniProt P15056); conditions: at 1 µM
# [8] = test system: Serine/threonine-protein kinase B-raf (Homo sapiens), P15056 [V600E]; conditions: at 0.1 µM
# Sequence of Serine/threonine-protein kinase B-raf (Homo sapiens), P15056 [V600E] (P15056 whole entry V600E): as the sequence (P15056 whole entry) above, with V600E counted along it
# [9] = test system: Serine/threonine-protein kinase B-raf (Homo sapiens), P15056 [V600E]; conditions: at 1 µM
# [10] = biological target: RAF proto-oncogene serine/threonine-protein kinase (Homo sapiens) (UniProt P04049); conditions: at 0.1 µM;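 also: values are mean CRAF kinase inhibition from profiling of the GSK Published Kinase Inhibitor Set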
# Sequence of RAF proto-oncogene serine/threonine-protein kinase (Homo sapiens) (P04049 whole entry): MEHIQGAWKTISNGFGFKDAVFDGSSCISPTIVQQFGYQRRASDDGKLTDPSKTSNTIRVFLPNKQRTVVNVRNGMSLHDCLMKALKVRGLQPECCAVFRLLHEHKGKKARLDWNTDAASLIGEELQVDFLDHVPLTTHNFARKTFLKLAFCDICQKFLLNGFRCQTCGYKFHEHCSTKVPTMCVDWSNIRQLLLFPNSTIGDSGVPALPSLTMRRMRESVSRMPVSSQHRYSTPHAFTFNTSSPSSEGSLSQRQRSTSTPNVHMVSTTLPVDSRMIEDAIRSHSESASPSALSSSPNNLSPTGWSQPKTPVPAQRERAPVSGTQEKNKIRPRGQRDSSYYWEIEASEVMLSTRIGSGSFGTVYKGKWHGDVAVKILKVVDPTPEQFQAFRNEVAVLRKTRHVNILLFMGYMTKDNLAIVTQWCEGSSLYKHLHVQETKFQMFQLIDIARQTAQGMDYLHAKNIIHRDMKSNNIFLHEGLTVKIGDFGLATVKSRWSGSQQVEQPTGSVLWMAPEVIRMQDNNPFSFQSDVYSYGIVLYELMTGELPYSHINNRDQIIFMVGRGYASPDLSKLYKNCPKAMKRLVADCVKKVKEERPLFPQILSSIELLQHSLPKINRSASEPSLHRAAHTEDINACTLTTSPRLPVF
structure (smiles),measurement,setting,value
CC(C)=Cc1cccc2c1/C(=N/Nc1ccc(S(N)(=O)=O)cc1)C(=O)N2,inhibition,[1],9.24%
same,inhibition,[2],2.28%
same,inhibition,[3],18%
same,inhibition,[4],4.6%
same,inhibition,[5],4.98%
same,inhibition,[6],0.07%
same,inhibition,[7],2.13%
same,inhibition,[8],0.1%
same,inhibition,[9],2.83%
same,inhibition,[10],3.26%
CS(=O)(=O)CCNCc1ccc(-c2ccc3ncnc(Nc4ccc(OCc5cccc(F)c5)c(C(F)(F)F)c4)c3c2)o1,inhibition,[1],3.6%
same,inhibition,[2],0.9%
same,inhibition,[3],5.19%
same,inhibition,[4],-4.38%
same,inhibition,[5],-2.61%
same,inhibition,[6],6.3%
same,inhibition,[7],6.29%
same,inhibition,[8],7.33%
same,inhibition,[9],6.22%
same,inhibition,[10],2.93%
Fc1cccc(COc2ccc(Nc3ncnc4sc(-c5cccs5)cc34)cc2Cl)c1,inhibition,[1],1.15%
same,inhibition,[2],0.57%
same,inhibition,[3],1.28%
same,inhibition,[4],-1.83%
same,inhibition,[5],1.54%
same,inhibition,[6],1.35%
same,inhibition,[7],2.73%
same,inhibition,[8],1.62%
same,inhibition,[9],1.65%
same,inhibition,[10],1.45%
COc1ccc(-c2ccncc2)cc1C(N)=O,inhibition,[1],0.74%
same,inhibition,[2],-1.44%
same,inhibition,[3],3.66%
same,inhibition,[4],-0.9%
same,inhibition,[5],1.01%
same,inhibition,[6],6.32%
same,inhibition,[7],8.48%
same,inhibition,[8],5.07%
same,inhibition,[9],5.66%
same,inhibition,[10],1.23%
CNC(=O)c1cncc(/C=C/c2c(Cl)cccc2Cl)c1,inhibition,[1],4.06%
same,inhibition,[2],3.3%
same,inhibition,[3],17.2%
same,inhibition,[4],0.11%
same,inhibition,[5],1.58%
same,inhibition,[6],6.39%
same,inhibition,[7],10.5%
same,inhibition,[8],3.03%
same,inhibition,[9],4.23%
same,inhibition,[10],5.08%
CS(=O)(=O)CCNCc1ccc(-c2ccc3ncnc(Nc4ccc(OCc5ccccc5)c(Cl)c4)c3c2)o1,inhibition,[1],2.01%
same,inhibition,[2],7.69%
same,inhibition,[3],39.4%
same,inhibition,[4],-7.6%
same,inhibition,[5],-0.02%
same,inhibition,[6],0.1%
same,inhibition,[7],1.24%
same,inhibition,[8],1.67%
same,inhibition,[9],1.38%
same,inhibition,[10],-1.06%
COc1ccccc1Nc1ncc(-c2ccccc2)o1,inhibition,[1],2.12%
same,inhibition,[2],2.01%
same,inhibition,[3],6.48%
same,inhibition,[4],0.73%
same,inhibition,[5],4.36%
same,inhibition,[6],6.58%
same,inhibition,[7],7.19%
same,inhibition,[8],4.73%
same,inhibition,[9],3.58%
same,inhibition,[10],3.32%
CCn1c(-c2nonc2N)nc2c(N3CCCC3)nccc21,inhibition,[1],-1.5%
same,inhibition,[2],-4.35%
same,inhibition,[3],4.6%
same,inhibition,[4],1.14%
same,inhibition,[5],2.3%
same,inhibition,[6],0.2%
same,inhibition,[7],4.02%
same,inhibition,[8],-2.4%
same,inhibition,[9],-2.63%
same,inhibition,[10],-1.29%
COc1cccc(-n2ncc3c(N/N=C/c4cccc(F)c4)ncnc32)c1,inhibition,[1],8.11%
same,inhibition,[2],6.17%
same,inhibition,[3],31%
same,inhibition,[4],-0.37%
same,inhibition,[5],-0.02%
same,inhibition,[6],4.04%
same,inhibition,[7],5.91%
same,inhibition,[8],3.95%
same,inhibition,[9],5.71%
same,inhibition,[10],0.69%
CCCN1CCC=C(c2ccc(Nc3nc(Nc4ccccc4C(N)=O)c4cc[nH]c4n3)c(C)c2)C1,inhibition,[1],9.79%
same,inhibition,[2],1.14%
same,inhibition,[3],5.4%
same,inhibition,[4],5.54%
same,inhibition,[5],27.4%
same,inhibition,[6],8.31%
same,inhibition,[7],33.4%
same,inhibition,[8],7.56%
same,inhibition,[9],28.2%
same,inhibition,[10],5.61%
O=C1NC(=O)C(N2CCc3ccccc32)=C1c1ccc(Cl)cc1,inhibition,[1],3.19%
same,inhibition,[2],0.13%
same,inhibition,[3],1.35%
same,inhibition,[4],3.14%
same,inhibition,[5],4.58%
same,inhibition,[6],6%
same,inhibition,[7],7.8%
same,inhibition,[8],6.55%
same,inhibition,[9],6.79%
same,inhibition,[10],0.98%
O=C1NC(=O)C(c2cccc(Cl)c2)=C1Nc1ccc(O)c(Cl)c1,inhibition,[1],0.29%
same,inhibition,[2],2.84%
same,inhibition,[3],2.76%
same,inhibition,[4],1.5%
same,inhibition,[5],2.74%
same,inhibition,[6],1.14%
same,inhibition,[7],6%
same,inhibition,[8],0.91%
same,inhibition,[9],7.11%
same,inhibition,[10],0.68%
COc1ccc(-c2coc3ncnc(N)c23)cc1,inhibition,[1],0.37%
same,inhibition,[2],1.25%
same,inhibition,[3],2.89%
same,inhibition,[4],0.06%
same,inhibition,[5],4.55%
same,inhibition,[6],4.66%
same,inhibition,[7],7.42%
same,inhibition,[8],6.07%
same,inhibition,[9],6.81%
same,inhibition,[10],2.99%
COc1cc2ncn(-c3cc(OCc4ccccc4Cl)c(C(N)=O)s3)c2cc1OC,inhibition,[1],9.65%
same,inhibition,[2],3.58%
same,inhibition,[3],17.9%
same,inhibition,[4],-2.94%
same,inhibition,[5],0.47%
same,inhibition,[6],2.05%
same,inhibition,[7],2.15%
same,inhibition,[8],1.45%
same,inhibition,[9],2.82%
same,inhibition,[10],0.16%
[O-][S+]1CCN(Cc2ccc(-c3ccc4ncnc(Nc5ccc(OCc6ccccc6)c(F)c5)c4c3)o2)CC1,inhibition,[1],3.36%
same,inhibition,[2],5.74%
same,inhibition,[3],30.5%
same,inhibition,[4],2.48%
same,inhibition,[5],1.13%
same,inhibition,[6],2.02%
same,inhibition,[7],5.8%
same,inhibition,[8],2.97%
same,inhibition,[9],6.44%
same,inhibition,[10],-0.54%
CCn1c(-c2nonc2N)nc2cncc(C(=O)N3CCNCC3)c21,inhibition,[1],2.14%
same,inhibition,[2],2.93%
same,inhibition,[3],3.85%
same,inhibition,[4],2.85%
same,inhibition,[5],4.99%
same,inhibition,[6],9.15%
same,inhibition,[7],11.5%
same,inhibition,[8],6.08%
same,inhibition,[9],5.58%
same,inhibition,[10],4.15%
COC(=O)Nc1nc2cc(Oc3ccc(NC(=O)Nc4cccc(C(=O)O)c4)cc3)ccc2[nH]1,inhibition,[1],3.17%
same,inhibition,[2],0%
same,inhibition,[3],2.43%
same,inhibition,[4],-4.68%
same,inhibition,[5],-4.2%
same,inhibition,[6],-0.5%
same,inhibition,[7],-1.69%
same,inhibition,[8],-0.53%
same,inhibition,[9],-0.73%
same,inhibition,[10],-0.09%
Nc1nc(-c2ccccn2)c(-c2ccc3ncccc3n2)s1,inhibition,[1],2.67%
same,inhibition,[2],-0.44%
same,inhibition,[3],0.23%
same,inhibition,[4],0.82%
same,inhibition,[5],0.6%
same,inhibition,[6],3.55%
same,inhibition,[7],7.22%
same,inhibition,[8],3.63%
same,inhibition,[9],5.74%
same,inhibition,[10],2.42%
O=C1NC(=O)C(c2ccc(Cl)cc2)=C1Nc1ccc(Cl)c(C(=O)O)c1,inhibition,[1],-3.28%
same,inhibition,[2],-3.3%
same,inhibition,[3],0.94%
same,inhibition,[4],-3.81%
same,inhibition,[5],-2.06%
same,inhibition,[6],-1.66%
same,inhibition,[7],-3.28%
same,inhibition,[8],-4%
same,inhibition,[9],-3.77%
same,inhibition,[10],-4.76%
c1cnn2ncc(-c3ccnc(Nc4ccc5c(c4)OCCO5)n3)c2c1,inhibition,[1],25%
same,inhibition,[2],6.25%
same,inhibition,[3],18.3%
same,inhibition,[4],0.79%
same,inhibition,[5],9.39%
same,inhibition,[6],9.37%
same,inhibition,[7],33.3%
same,inhibition,[8],8.24%
same,inhibition,[9],31%
same,inhibition,[10],-0.29%
